Data: PubChem BioAssay
The source made the active and inactive calls. Unless noted, how the calls were made is not given here.

Assays:
[1] = compound effects on lung adenocarcinoma cell viability – A549, calcein-AM fluorescence, 48 h, basal, profiling panel (AID 1162); settings: higher = more signal; further: test concentration not given here
[2] = compound effects on differentiated 3T3-L1 adipocyte viability – cell-based, 3T3-L1 adipocytes, calcein-AM fluorescence, 48 h, basal, profiling panel (AID 1163); settings: 3T3-L1 adipocytes viability, higher = more signal; further: test concentration not given here
[3] = compound effects on hepatocellular carcinoma cell viability – HepG2, calcein-AM fluorescence, 48 h, basal, profiling panel (AID 1164); settings: higher = more signal; further: test concentration not given here
[4] = compound effects on multiple myeloma cell viability – MM1S, calcein-AM fluorescence, 48 h, basal, profiling panel (AID 1165); settings: higher = more signal;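 further: viability of MM1S multiple myeloma cells under basal unstimulated conditions; test concentration not given here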
[5] = calcein-AM signal in unstimulated myeloma cells – cell-based, calcein-AM fluorescence, 48 h, PK04 Diversity Set, profiling panel (AID 1166); settings: RPMI8226 myeloma viability, higher = more signal;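 further: cells grown under basal conditions without added stimulus; test concentration not given here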
[6] = JC-1 mitochondrial signal, unstimulated HepG2 cells – cell-based, JC-1 fluorescence, 24 h, 100 nL compound, profiling panel (AID 1167); settings: HepG2 mitochondrial potential, higher = more signal; further: test concentration not given here
[7] = JC-1 mitochondrial signal, unstimulated adipocytes – cell-based, JC-1 fluorescence, 3T3-L1 adipocytes, 24 h, 100 nL compound, profiling panel (AID 1168); settings: JC-1 mitochondrial fluorescence, higher = more signal, called active from +8 up or from −8 down; further: test concentration not given here
[8] = JC-1 mitochondrial signal, unstimulated myeloma cells – cell-based, JC-1 fluorescence, RPMI8226, 24 h, 100 nL compound, profiling panel (AID 1169); settings: JC-1 mitochondrial potential fluorescence, higher = more signal; further: test concentration not given here
[9] = JC-1 mitochondrial signal, unstimulated MM1S myeloma – cell-based, JC-1 fluorescence, 24 h, 100 nL compound, profiling panel (AID 1170); settings: MM1S mitochondrial potential, higher = more signal; further: test concentration not given here
[10] = resazurin metabolic signal in A549 cells – cell-based, resazurin fluorescence, 24 h, PK04 Diversity Set, profiling panel (AID 1171); settings: A549 viability, higher = more signal, called active from +8 up or from −8 down; further: test concentration not given here
[11] = resazurin metabolic signal in HepG2 cells – cell-based, resazurin fluorescence, 24 h, PK04 Diversity Set, profiling panel (AID 1172); settings: HepG2 viability, higher = more signal; further: test concentration not given here
[12] = budding yeast growth changes without added modifier – OD600, strain BY4716, 24 h, basal condition, primary screen (AID 1173); settings: S. cerevisiae BY4716 growth, OD600, 24 h; higher = more signal, called active from +8 up or from −8 down
[13] = viability profiling in MM1S myeloma cells – cell-based, resazurin fluorescence, basal, 24 h, PK04 Diversity Set, profiling panel (AID 1174); settings: higher = more signal, called active from +8 up or from −8 down; further: test concentration not given here
[14] = biological target: Dihydroorotate dehydrogenase (quinone), mitochondrial (Plasmodium falciparum (isolate 3D7)) (UniProt Q08210); test: inhibition of P. falciparum DHODH – biochemical, C-terminal His tag, absorbance 600 nm, primary screen (AID 1175); settings: PfDHODH enzyme, DCIP absorbance 600 nm; higher = more signal, called active from +8 up or from −8 down;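 further: recombinant parasite enzyme with a five histidine tag at its C terminus; test concentration not given here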
[15] = inhibition of PAO1 biofilm formation – strain PAO1, LB-PBS medium, absorbance 600 nm, primary screen (AID 1176); further: test concentration not given here; settings: P. aeruginosa PAO1 growth/biofilm, A600, 12 h; higher = more signal
[16] = growth modulation of vineyard yeast isolate – strain RM11-1a, OD600, basal, 24 h, primary screen (AID 1177);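 further: cultures grown under basal conditions with no added stressor; test concentration not given here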; settings: S. cerevisiae RM11-1a growth, OD600, 24 h; higher = more signal, called active from +8 up or from −8 down
[17] = growth of efflux-deficient E. coli DRC39 – strain DRC39, OD650, 24 h, E. coli filamentation inducers, primary screen (AID 1178);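 further: growth measured as culture turbidity by optical density at 650 nm; test concentration not given here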; settings: E. coli DRC39 acrAB, higher = more signal, called active from +8 up or from −8 down
[18] = growth of efflux-deficient E. coli DRC39 – strain DRC39, OD650, 48 h, E. coli filamentation inducers, primary screen (AID 1179);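 further: screen aims at cell division blockers that make cells filament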; settings: E. coli DRC39 delta-acrAB growth, higher = more signal, called active from +8 up or from −8 down
[19] = viability profiling in RPMI8226 myeloma cells – cell-based, resazurin fluorescence, basal, 24 h, PK04 Diversity Set, profiling panel (AID 1180); settings: higher = more signal;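 further: RPMI8826 multiple myeloma cell line at 5000 cells per well; test concentration not given here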
[20] = biological target: E3 ubiquitin-protein ligase XIAP (Homo sapiens) (UniProt P98170); test: small molecules binding XIAP protein – biophysical, small-molecule microarray, fluorescence 635 nm, primary screen (AID 1181); settings: higher = more signal;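 further: score merges 667 nm emission and signal to noise over triplicate slides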
Sequence of E3 ubiquitin-protein ligase XIAP (Homo sapiens) (P98170 whole entry, looked up): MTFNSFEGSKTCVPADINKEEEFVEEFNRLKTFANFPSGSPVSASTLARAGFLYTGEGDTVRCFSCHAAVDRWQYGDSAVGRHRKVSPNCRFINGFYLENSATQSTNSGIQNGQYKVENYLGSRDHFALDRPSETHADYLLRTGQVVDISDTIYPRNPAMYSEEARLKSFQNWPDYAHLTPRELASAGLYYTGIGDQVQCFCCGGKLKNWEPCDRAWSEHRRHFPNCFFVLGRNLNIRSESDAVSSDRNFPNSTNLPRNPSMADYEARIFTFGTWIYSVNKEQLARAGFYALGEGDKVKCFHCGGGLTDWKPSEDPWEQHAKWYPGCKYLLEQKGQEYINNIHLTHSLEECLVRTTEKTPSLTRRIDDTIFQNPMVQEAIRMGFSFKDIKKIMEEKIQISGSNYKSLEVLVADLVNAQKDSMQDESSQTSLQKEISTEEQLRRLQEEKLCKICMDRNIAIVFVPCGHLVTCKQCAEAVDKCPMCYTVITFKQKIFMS

Sequence of Dihydroorotate dehydrogenase (quinone), mitochondrial (Plasmodium falciparum (isolate 3D7)) (Q08210 whole entry, looked up): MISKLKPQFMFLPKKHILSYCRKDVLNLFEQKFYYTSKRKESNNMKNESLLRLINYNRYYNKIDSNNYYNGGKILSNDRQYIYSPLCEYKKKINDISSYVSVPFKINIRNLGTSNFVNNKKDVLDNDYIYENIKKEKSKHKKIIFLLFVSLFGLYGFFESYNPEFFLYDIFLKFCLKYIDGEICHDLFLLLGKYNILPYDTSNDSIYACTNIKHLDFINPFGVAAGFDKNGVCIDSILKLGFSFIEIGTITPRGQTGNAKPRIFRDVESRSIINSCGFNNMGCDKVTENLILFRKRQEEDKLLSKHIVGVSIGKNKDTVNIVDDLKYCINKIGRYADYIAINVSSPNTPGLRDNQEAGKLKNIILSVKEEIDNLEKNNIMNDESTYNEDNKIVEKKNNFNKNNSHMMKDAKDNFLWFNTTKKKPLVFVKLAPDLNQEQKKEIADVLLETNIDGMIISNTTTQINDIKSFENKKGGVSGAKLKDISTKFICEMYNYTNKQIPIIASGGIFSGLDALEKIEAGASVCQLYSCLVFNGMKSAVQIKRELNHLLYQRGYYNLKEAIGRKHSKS

Row | Compound | z-score [1] | z-score [2] | z-score [3] | z-score [4] | z-score [5] | z-score [6] | z-score [7] | z-score [8] | z-score [9] | z-score [10] | z-score [11] | z-score [12] | z-score [13] | composite z-score [14] | z-score [15] | z-score [16] | z-score [17] | z-score [18] | z-score [19] | composite z-score [20]
1 | C[C@@H]1NC(=O)[C@@H](Cc2ccccc2)NC(=O)[C@@]23C(=O)N[C@@H](Cc4ccccc4)C2[C@H](C)[C@@]2(C)O[C@H]2C3/C=C/C/C=C\CNC1=O (stereo not given in full) | -0.312 | 0.599 | -0.543 | 0.18 | -0.377 | -1.36 | -0.308 (inactive) | -0.0163 | 1.09 | -0.879 (inactive) | -1.2 | 0.318 (inactive) | 0.0992 (inactive) | 0.0303 (inactive) | 0.413 (inactive) | 0.652 (inactive) | -0.811 (inactive) | -0.863 (inactive) | 0.329 | -0.0138
2 | COC(=O)[C@@]1(Cc2ccccc2)[C@H]2c3cc(C(=O)N4CCCC4)n(CCc4ccccn4)c3C[C@H]2CN1C(=O)c1ccccc1 | -1.16 | 1.13 | -0.503 | -1.59 | -1.32 | 0.571 | 0.533 (inactive) | -0.272 | -0.618 | 0.523 (inactive) | 0.281 | 1.3 (inactive) | -0.454 (inactive) | -0.105 (inactive) | -0.126 (inactive) | 0.23 (inactive) | -0.413 (inactive) | -0.906 (inactive) | 0.157 | 0.293
3 | O=C(c1ccccc1)N1C(=O)[C@]2(Cc3ccccc31)N=C(c1ccc(OCCCO)cc1)O[C@@H]2c1ccccc1 | -1.84 | 0.736 | -2.44 | -3.55 | -4.35 | -2.26 | -0.0262 (inactive) | -1.18 | -2.17 | -2.83 (inactive) | -2.28 | 0.964 (inactive) | -5.95 (inactive) | 0.934 (inactive) | 1.82 (inactive) | 2.14 (inactive) | -0.18 (inactive) | -1.01 (inactive) | -5.46 | 0.233
4 | CCCC1(C(=O)OC)C=C2C(=C(C)C(=O)C2C)CN1 (stereo not given) | -1.48 | -1.07 | -0.806 | -0.44 | -1.03 | -1.96 | -1.16 (inactive) | -0.0212 | -0.974 | -0.727 (inactive) | -1.11 | 1.99 (inactive) | -1.23 (inactive) | -1.8 (inactive) | 0.343 (inactive) | 0.338 (inactive) | -0.715 (inactive) | 0.0101 (inactive) | -1.88 | 0.258
5 | Cc1ccc(S[C@]2(C(=O)NCC(F)(F)F)CC(=O)N(Cc3cc(C(F)(F)F)cc(C(F)(F)F)c3)[C@@H]2c2ccc(CO)cc2)cc1 | 0.0806 | -0.547 | 0.643 | -0.783 | -0.759 | -0.693 | -0.658 (inactive) | 0.213 | -0.299 | -0.45 (inactive) | -0.686 | 0.438 (inactive) | -0.266 (inactive) | -13.9 (active) | 0.214 (inactive) | -0.145 (inactive) | -0.362 (inactive) | -0.615 (inactive) | -0.445 | -0.241
6 | O=C1C2C=CC(C(O)c3ccco3)N(Nc3ccccc3F)C2C(=O)N1c1ccccc1 (stereo not given) | -0.356 | -0.912 | -0.0718 | -0.142 | 0.243 | -1.27 | -0.346 (inactive) | -0.201 | 0.128 | 0.279 (inactive) | 0.162 | -0.258 (inactive) | -0.936 (inactive) | 0.334 (inactive) | 1.04 (inactive) | 0.101 (inactive) | -0.887 (inactive) | -0.921 (inactive) | -0.684 | 0.318
7 | CCCCC=C[C@@H](NC(=O)OCc1ccccc1Cl)c1ccccc1 | -1.28 | -1.2 | -0.661 | -0.919 | -0.871 | 0.359 | -0.337 (inactive) | -0.623 | -1.03 | 0.297 (inactive) | -0.656 | 1.33 (inactive) | -1.19 (inactive) | 0.0518 (inactive) | 0.84 (inactive) | 1.48 (inactive) | -1.32 (inactive) | -0.892 (inactive) | -1.2 | 0.0137
8 | CC(=O)NCCCC[C@@H]1NC(=O)[C@@H]2C[C@H](C(=O)NCCCCCN)[C@H](c3ccc(O)cc3)N2C1=O | -0.185 | 0.42 | -0.512 | -0.449 | -0.131 | 0.651 | -0.00185 (inactive) | -0.673 | 0.774 | -1.42 (inactive) | -0.714 | -0.12 (inactive) | 0.707 (inactive) | 0.143 (inactive) | 0.0094 (inactive) | -0.0659 (inactive) | -0.139 (inactive) | -0.515 (inactive) | 0.0794 | 0.492
9 | N#Cc1ccc(NN2C(C(O)c3ccc(Br)cc3)C=CC3C(=O)N(c4ccccc4)C(=O)C32)cc1 (stereo not given) | 0.647 | 0.0175 | 1.11 | -0.615 | 0.201 | -0.574 | 0.507 (inactive) | 0.244 | 0.0172 | -0.421 (inactive) | -1.3 | -3.42 (inactive) | -0.299 (inactive) | -1.03 (inactive) | 0.819 (inactive) | -1.85 (inactive) | 0.527 (inactive) | 0.656 (inactive) | -0.0706 | 0.179
10 | CC1CC/C=C\[C@H]2OC34C=CCN(c5ccc(Cl)cc5)C(=O)[C@H]3N(C(C)CO)C(=O)[C@]4(C)C2C(=O)O1 (stereo not given in full) | 0.924 | -0.761 | 1.24 | 1.31 | 0.37 | 0.807 | -0.29 (inactive) | -0.0845 | -0.723 | 0.0378 (inactive) | 0.66 | -0.876 (inactive) | 0.535 (inactive) | 0.291 (inactive) | -0.428 (inactive) | 0.33 (inactive) | 1.31 (inactive) | 1.48 (inactive) | 0.555 | 0.3
11 | CC(C)C(O)C1C=CC2C(=O)N(c3ccccc3)C(=O)C2N1Nc1ccccc1 (stereo not given) | -1.17 | -0.68 | -0.917 | -0.528 | -1.03 | -1.6 | -0.855 (inactive) | 0.0949 | -1.35 | 0.184 (inactive) | -0.196 | -2.05 (inactive) | -0.302 (inactive) | -0.85 (inactive) | 0.835 (inactive) | 0.334 (inactive) | 0.562 (inactive) | 0.376 (inactive) | -0.825 | 0.123
12 | CCCCCC1=C2CNC(C)(C(=O)OC)C=C2C(C)C1=O (stereo not given) | -1.23 | -0.0708 | -1.29 | -0.865 | -0.467 | -1.71 | -1.22 (inactive) | 0.782 | -0.362 | -0.722 (inactive) | -0.901 | 2.3 (inactive) | -1.59 (inactive) | -0.455 (inactive) | 1.06 (inactive) | 1.18 (inactive) | -0.814 (inactive) | -0.193 (inactive) | -1.66 | 0.152
13 | CCCCC(=C=CC[C@H](O)c1ccc(OCCO)cc1)CCO | -0.113 | 0.524 | 0.761 | -2.4 | 0.0135 | -1.25 | -0.968 (inactive) | -0.573 | -0.952 | 0.533 (inactive) | -0.0738 | -2.31 (inactive) | -0.149 (inactive) | -0.32 (inactive) | 0.154 (inactive) | -0.162 (inactive) | -1.28 (inactive) | -1.06 (inactive) | 0.0466 | 0.0365
14 | CC(C)[Si](C#C[Si](C(C)C)(C(C)C)C(C)C)(O[C@H](c1ccccc1)c1cn(Cc2ccccc2)nn1)C(C)C | -0.491 | -0.224 | 0.732 | 1.01 | 0.798 | 1.63 | -0.703 (inactive) | 0.294 | -0.888 | 1.77 (inactive) | 0.918 | 1.6 (inactive) | 0.869 (inactive) | 0.367 (inactive) | 0.0885 (inactive) | 1.14 (inactive) | -0.177 (inactive) | 0.662 (inactive) | 1.43 | 0.0368
